From PubChem BioAssay AID1159580 (chemical genetic matrix, 2015)
The whole screen tested about 5,500 compounds, of which about 2,000 (36%) were called active. Not shown: some 18% with an inconclusive outcome. Cut-off read from the data, not from the text of the source: active = normalized growth mostly below about 0.91 (no sharp cut-off); inconclusive = no clear call, values can overlap the other calls; inactive = mostly above about 0.92. Some of the results follow.

Assay: chemical genetic growth profiling, strain panel (AID 1159580);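 note: tested at 20 µM; growth read once vehicle control cultures reached saturation at 30 °C; 1 = growth at the plate median or of vehicle wells; lower values mean less growth of the strain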
Details: growth OD

Measured: normalized growth

COc1ccc2c(c1)[C@@]1(C)CCC(=O)C[C@H]1CC2
inactive: S. cerevisiae deletion strains, locus YAL013W, strain DEP1, stronger effect = lower value 0.984 | S. cerevisiae deletion strains, locus YAL021C, strain ccr4, stronger effect = lower value 0.989 | S. cerevisiae deletion strains, locus YAL026C, strain drs2, stronger effect = lower value 0.982 | S. cerevisiae deletion strains, locus YAL030W, strain snc1, stronger effect = lower value 0.959 | S. cerevisiae deletion strains, locus YBL061C, strain skt5, stronger effect = lower value 0.989 | S. cerevisiae deletion strains, locus YBR009C, strain hhf1, stronger effect = lower value 0.98 | S. cerevisiae deletion strains, locus YBR021W, strain FUR4, stronger effect = lower value 0.969 | S. cerevisiae deletion strains, locus YBR023C, strain chs3, stronger effect = lower value 0.98 | S. cerevisiae deletion strains, locus YBR171W, strain sec66, stronger effect = lower value 0.93 | S. cerevisiae deletion strains, locus YBR229C, strain ROT2, stronger effect = lower value 0.994 | S. cerevisiae deletion strains, locus YBR231C, strain swc5, stronger effect = lower value 0.986 | S. cerevisiae deletion strains, locus YBR279W, strain paf1, stronger effect = lower value 0.98 | S. cerevisiae deletion strains, locus YCL011C, strain gbp2, stronger effect = lower value 0.961 | S. cerevisiae deletion strains, locus YCL016C, strain dcc1, stronger effect = lower value 0.976 | S. cerevisiae deletion strains, locus YCL029C, strain bik1, stronger effect = lower value 0.985 | S. cerevisiae deletion strains, locus YCL061C, strain MRC1, stronger effect = lower value 0.949 | S. cerevisiae deletion strains, locus YCL069W, strain vba3, stronger effect = lower value 0.963 | S. cerevisiae deletion strains, locus YCR088W, strain abp1, stronger effect = lower value 0.978 | S. cerevisiae deletion strains, locus YDL005C, strain med2, stronger effect = lower value 0.954 | S. cerevisiae deletion strains, locus YDL035C, strain GPR1, stronger effect = lower value 1.01 | S. cerevisiae deletion strains, locus YDL040C, strain nat1, stronger effect = lower value 0.969 | S. cerevisiae deletion strains, locus YDL074C, strain BRE1, stronger effect = lower value 1.01 | S. cerevisiae deletion strains, locus YDL101C, strain DUN1, stronger effect = lower value 1 | S. cerevisiae deletion strains, locus YDL134C, strain PPH21, stronger effect = lower value 0.995 | S. cerevisiae deletion strains, locus YDL185W, strain tfp1, stronger effect = lower value 0.977 | S. cerevisiae deletion strains, locus YDL192W, strain arf1, stronger effect = lower value 0.98 | S. cerevisiae deletion strains, locus YDR001C, strain nth1, stronger effect = lower value 0.973 | S. cerevisiae deletion strains, locus YDR069C, strain doa4, stronger effect = lower value 0.963 | S. cerevisiae deletion strains, locus YDR101C, strain arx1, stronger effect = lower value 0.985 | S. cerevisiae deletion strains, locus YDR137W, strain rgp1, stronger effect = lower value 0.902 | S. cerevisiae deletion strains, locus YDR159W, strain sac3, stronger effect = lower value 0.937 | S. cerevisiae deletion strains, locus YDR162C, strain NBP2, stronger effect = lower value 1.01 | S. cerevisiae deletion strains, locus YDR195W, strain ref2 1.01 | S. cerevisiae deletion strains, locus YDR297W, strain sur2, stronger effect = lower value 0.98 | S. cerevisiae deletion strains, locus YDR318W, strain mcm21, stronger effect = lower value 0.975 | S. cerevisiae deletion strains, locus YDR334W, strain swr1, stronger effect = lower value 0.94 | S. cerevisiae deletion strains, locus YDR335W, strain msn5, stronger effect = lower value 0.967 | S. cerevisiae deletion strains, locus YDR388W, stronger effect = lower value 0.978 | S. cerevisiae deletion strains, locus YDR392W, strain spt3, stronger effect = lower value 0.938 | S. cerevisiae deletion strains, locus YDR502C, strain sam2, stronger effect = lower value 0.951 | S. cerevisiae deletion strains, locus YEL003W, strain gim4, stronger effect = lower value 0.942 | S. cerevisiae deletion strains, locus YEL037C, strain rad23, stronger effect = lower value 0.97 | S. cerevisiae deletion strains, locus YEL061C, strain CIN8 (second series), stronger effect = lower value 0.97 | S. cerevisiae deletion strains, locus YER015W, strain faa2, stronger effect = lower value 0.973 | S. cerevisiae deletion strains, locus YER016W, strain bim1, stronger effect = lower value 0.965 | S. cerevisiae deletion strains, locus YER110C, stronger effect = lower value 0.958 | S. cerevisiae deletion strains, locus YER111C, strain swi4, stronger effect = lower value 0.942 | S. cerevisiae deletion strains, locus YER155C, strain BEM2 (second series), stronger effect = lower value 0.899 | S. cerevisiae deletion strains, locus YER155C, strain BEM2, stronger effect = lower value 0.989 | S. cerevisiae deletion strains, locus YER167W, strain BCK2, stronger effect = lower value 0.996 | S. cerevisiae deletion strains, locus YFR010W, strain ubp6, stronger effect = lower value 0.992 | S. cerevisiae deletion strains, locus YGL078C, strain dbp3, stronger effect = lower value 0.983 | S. cerevisiae deletion strains, locus YGL086W, strain mad1, stronger effect = lower value 0.964 | S. cerevisiae deletion strains, locus YGL173C, strain kem1, stronger effect = lower value 0.949 | S. cerevisiae deletion strains, locus YGL227W, strain vid30, stronger effect = lower value 0.96 | S. cerevisiae deletion strains, locus YGL240W, strain doc1, stronger effect = lower value 0.923 | S. cerevisiae deletion strains, locus YGL248W, strain PDE1, stronger effect = lower value 0.998 | S. cerevisiae deletion strains, locus YGL253W, strain hxk2, stronger effect = lower value 0.932 | S. cerevisiae deletion strains, locus YGR135W, strain pre9, stronger effect = lower value 0.947 | S. cerevisiae deletion strains, locus YGR252W, strain gcn5, stronger effect = lower value 0.933 | S. cerevisiae deletion strains, locus YHR013C, strain ard1, stronger effect = lower value 0.966 | S. cerevisiae deletion strains, locus YHR027C, strain rpn1, stronger effect = lower value 0.965 | S. cerevisiae deletion strains, locus YHR079C, strain IRE1 (second series), stronger effect = lower value 0.977 | S. cerevisiae deletion strains, locus YHR094C, strain hxt1, stronger effect = lower value 0.968 | S. cerevisiae deletion strains, locus YHR129C, strain ARP1, stronger effect = lower value 0.992 | S. cerevisiae deletion strains, locus YHR142W, strain chs7, stronger effect = lower value 0.954 | S. cerevisiae deletion strains, locus YHR200W, strain rpn10, stronger effect = lower value 0.971 | S. cerevisiae deletion strains, locus YIL066C, strain RNR3, stronger effect = lower value 1.01 | S. cerevisiae deletion strains, locus YIL073C, strain SPO22, stronger effect = lower value 0.964 | S. cerevisiae deletion strains, locus YIL125W, strain kgd1, stronger effect = lower value 0.994 | S. cerevisiae deletion strains, locus YIR030C, strain dcg1, stronger effect = lower value 0.974 | S. cerevisiae deletion strains, locus YJL092W, strain hpr5, stronger effect = lower value 0.948 | S. cerevisiae deletion strains, locus YJL095W, strain BCK1 (second series), stronger effect = lower value 0.959 | S. cerevisiae deletion strains, locus YJL095W, strain BCK1, stronger effect = lower value 0.958 | S. cerevisiae deletion strains, locus YJL115W, strain asf1, stronger effect = lower value 0.936 | S. cerevisiae deletion strains, locus YJL129C, strain trk1, stronger effect = lower value 0.973 | S. cerevisiae deletion strains, locus YJL134W, strain LCB3, stronger effect = lower value 0.995 | S. cerevisiae deletion strains, locus YJL154C, strain vps35, stronger effect = lower value 0.958 | S. cerevisiae deletion strains, locus YJL164C, strain tpk1, stronger effect = lower value 0.972 | S. cerevisiae deletion strains, locus YJL166W, strain qcr8, stronger effect = lower value 0.96 | S. cerevisiae deletion strains, locus YJL168C, strain set2, stronger effect = lower value 0.951 | S. cerevisiae deletion strains, locus YJL187C, strain SWE1 (second series), stronger effect = lower value 0.998 | S. cerevisiae deletion strains, locus YKL009W, strain mrt4, stronger effect = lower value 0.997 | S. cerevisiae deletion strains, locus YKL068W, stronger effect = lower value 0.993 | S. cerevisiae deletion strains, locus YKL085W, strain MDH1 (second series), stronger effect = lower value 0.986 | S. cerevisiae deletion strains, locus YKL085W, strain MDH1, stronger effect = lower value 0.986 | S. cerevisiae deletion strains, locus YKL160W, strain elf1, stronger effect = lower value 0.977 | S. cerevisiae deletion strains, locus YKL190W, strain CNB1, stronger effect = lower value 0.994 | S. cerevisiae deletion strains, locus YKR001C, strain vps1, stronger effect = lower value 0.953 | S. cerevisiae deletion strains, locus YKR026C, strain gcn3, stronger effect = lower value 0.976 | S. cerevisiae deletion strains, locus YKR091W, strain srl3, stronger effect = lower value 0.968 | S. cerevisiae deletion strains, locus YLL001W, strain dnm1, stronger effect = lower value 0.951 | S. cerevisiae deletion strains, locus YLL026W, stronger effect = lower value 0.964 | S. cerevisiae deletion strains, locus YLL041C, strain sdh2, stronger effect = lower value 0.98 | S. cerevisiae deletion strains, locus YLR027C, strain aat2, stronger effect = lower value 0.968 | S. cerevisiae deletion strains, locus YLR039C, strain RIC1, stronger effect = lower value 0.96 | S. cerevisiae deletion strains, locus YLR058C, strain SHM2, stronger effect = lower value 0.995 | S. cerevisiae deletion strains, locus YLR102C, strain apc9, stronger effect = lower value 0.985 | S. cerevisiae deletion strains, locus YLR221C, strain rsa3, stronger effect = lower value 0.969 | S. cerevisiae deletion strains, locus YLR258W, strain gsy2, stronger effect = lower value 0.967 | S. cerevisiae deletion strains, locus YLR262C, strain YPT6 (second series), stronger effect = lower value 0.969 | S. cerevisiae deletion strains, locus YLR262C, strain YPT6, stronger effect = lower value 0.973 | S. cerevisiae deletion strains, locus YLR268W, strain sec22, stronger effect = lower value 0.965 | S. cerevisiae deletion strains, locus YLR320W, strain mms22, stronger effect = lower value 0.966 | S. cerevisiae deletion strains, locus YLR342W, strain FKS1, stronger effect = lower value 0.969 | S. cerevisiae deletion strains, locus YLR357W, strain rsc2, stronger effect = lower value 0.947 | S. cerevisiae deletion strains, locus YLR370C, strain arc18, stronger effect = lower value 0.953 | S. cerevisiae deletion strains, locus YLR371W, strain rom2, stronger effect = lower value 0.98 | S. cerevisiae deletion strains, locus YLR384C, strain iki3, stronger effect = lower value 0.969 | S. cerevisiae deletion strains, locus YLR418C, strain cdc73, stronger effect = lower value 0.956 | S. cerevisiae deletion strains, locus YML016C, strain PPZ1, stronger effect = lower value 0.989 | S. cerevisiae deletion strains, locus YML032C, strain rad52, stronger effect = lower value 0.988 | S. cerevisiae deletion strains, locus YML120C, strain ndi1, stronger effect = lower value 0.953 | S. cerevisiae deletion strains, locus YML124C, strain tub3, stronger effect = lower value 0.976 | S. cerevisiae deletion strains, locus YMR058W, strain fet3, stronger effect = lower value 0.948 | S. cerevisiae deletion strains, locus YMR078C, strain ctf18, stronger effect = lower value 0.965 | S. cerevisiae deletion strains, locus YMR125W, strain sto1, stronger effect = lower value 0.97 | S. cerevisiae deletion strains, locus YMR129W, stronger effect = lower value 0.994 | S. cerevisiae deletion strains, locus YMR205C, strain PFK2, stronger effect = lower value 0.976 | S. cerevisiae deletion strains, locus YMR223W, strain ubp8, stronger effect = lower value 0.98 | S. cerevisiae deletion strains, locus YMR231W, strain pep5, stronger effect = lower value 0.968 | S. cerevisiae deletion strains, locus YMR307W, strain GAS1, stronger effect = lower value 1 | S. cerevisiae deletion strains, locus YNL067W, strain RPL9B, stronger effect = lower value 0.975 | S. cerevisiae deletion strains, locus YNL071W, strain lat1, stronger effect = lower value 0.955 | S. cerevisiae deletion strains, locus YNL153C, strain GIM3, stronger effect = lower value 0.995 | S. cerevisiae deletion strains, locus YNL233W, strain BNI4, stronger effect = lower value 0.959 | S. cerevisiae deletion strains, locus YNL248C, strain rpa49, stronger effect = lower value 1.03 | S. cerevisiae deletion strains, locus YNL250W, strain rad50, stronger effect = lower value 0.968 | S. cerevisiae deletion strains, locus YNL271C, strain bni1, stronger effect = lower value 0.97 | S. cerevisiae deletion strains, locus YNL298W, strain CLA4, stronger effect = lower value 0.976 | S. cerevisiae deletion strains, locus YNL307C, strain MCK1, stronger effect = lower value 0.963 | S. cerevisiae deletion strains, locus YNL322C, strain KRE1 (second series), stronger effect = lower value 0.964 | S. cerevisiae deletion strains, locus YNL322C, strain KRE1, stronger effect = lower value 0.989 | S. cerevisiae deletion strains, locus YNR049C, strain mso1, stronger effect = lower value 0.932 | S. cerevisiae deletion strains, locus YNR052C, strain pop2, stronger effect = lower value 0.971 | S. cerevisiae deletion strains, locus YOL012C, strain htz1 1.7 | S. cerevisiae deletion strains, locus YOL147C, strain pex11, stronger effect = lower value 0.967 | S. cerevisiae deletion strains, locus YOR001W, strain rrp6, stronger effect = lower value 0.97 | S. cerevisiae deletion strains, locus YOR061W, strain CKA2, stronger effect = lower value 1 | S. cerevisiae deletion strains, locus YOR069W, strain VPS5, stronger effect = lower value 0.989 | S. cerevisiae deletion strains, locus YOR070C, strain gyp1, stronger effect = lower value 0.97 | S. cerevisiae deletion strains, locus YOR080W, strain dia2, stronger effect = lower value 0.956 | S. cerevisiae deletion strains, locus YOR083W, strain WHI5, stronger effect = lower value 0.969 | S. cerevisiae deletion strains, locus YOR106W, strain vam3, stronger effect = lower value 1 | S. cerevisiae deletion strains, locus YOR136W, strain idh2, stronger effect = lower value 0.98 | S. cerevisiae deletion strains, locus YOR144C, strain elg1, stronger effect = lower value 0.975 | S. cerevisiae deletion strains, locus YOR184W, strain ser1, stronger effect = lower value 0.92 | S. cerevisiae deletion strains, locus YOR265W, strain rbl2, stronger effect = lower value 0.973 | S. cerevisiae deletion strains, locus YOR270C, strain vph1, stronger effect = lower value 0.997 | S. cerevisiae deletion strains, locus YOR290C, strain snf2, stronger effect = lower value 0.957 | S. cerevisiae deletion strains, locus YOR316C, strain cot1, stronger effect = lower value 0.974 | S. cerevisiae deletion strains, locus YPL051W, strain arl3, stronger effect = lower value 0.985 | S. cerevisiae deletion strains, locus YPL078C, strain atp4, stronger effect = lower value 0.95 | S. cerevisiae deletion strains, locus YPL106C, strain sse1, stronger effect = lower value 0.928 | S. cerevisiae deletion strains, locus YPL240C, strain hsp82, stronger effect = lower value 0.977 | S. cerevisiae deletion strains, locus YPR119W, strain clb2, stronger effect = lower value 0.974 | S. cerevisiae deletion strains, locus YPR141C, strain kar3, stronger effect = lower value 0.976 | S. cerevisiae deletion strains, locus YPR163C, strain tif3, stronger effect = lower value 0.973 | S. cerevisiae deletion strains, locus YPR167C, strain met16, stronger effect = lower value 0.974 | S. cerevisiae deletion strains, strain wtn01, stronger effect = lower value 0.972 | S. cerevisiae strains, strain wild type, stronger effect = lower value 1.01
